Hit rate of the full screen: of about 140,000 compounds, about 4,300 (3.1%) were called active. About 21% were inconclusive and are not listed.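 How the source made its calls: active means readout at or below -70, meaning at least 70% loss of cells showing the perinucleolar compartment, a nuclear body marking cancer cells; inconclusive means readout between -30 and a set limit; inactive means the rest.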 The sample as a whole holds a higher share of actives than the screen did.

This assay in a line: High Content Assay for Compounds that inhibit the Assembly of the Perinucleolar Compartment.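 Further: plate controls were DMSO wells for no effect and camptothecin positive control wells for full effect.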 The note with it: PC3M PTB-GFP, PNC prevalence imaging, 16 h; at 10 µM; active compounds read low. In a few lines:
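Compounds are pinned in duplicate onto adhered PC3M cells stably expressing GFP-tagged PTB and incubated 16 h at 37 C. Cells are then fixed, nuclei stained with Hoechst, and PNC-positive cells counted.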
As for `CCC(=O)Nc1c(S(=O)(=O)c2ccccc2)c2nc3ccccc3nc2n1Cc1ccccc1`, the activity change (PNC), negative = inhibition is 8.42% (inactive).
`COc1ccccc1N1CCN(C(=O)c2c(-c3c(Cl)cccc3Cl)noc2C)CC1`: the activity change (PNC), negative = inhibition was -86.9% (active).
The value for `O=C(NCCN1CCOCC1)[C@H](Cc1ccccc1)N1C(=O)c2ccccc2C1=O` was -13.4% (inactive); that for `O=C(NCCc1ccccc1)/C(=C\c1ccc([N+](=O)[O-])cc1)NC(=O)c1ccccc1` was -6.81% (inactive).
Under `Cc1cccc(CC(=O)Nc2c3c(nn2-c2cccc(Cl)c2)CS(=O)C3)c1` (stereo unspecified) stands -2.34% (inactive); under `Cc1ccc(CCC(=O)Nc2ncc(Cc3cc(Cl)ccc3Cl)s2)o1`, -88.9% (active).
The value for `O=C(O)CCC(=O)Nc1ccc(N2CCOCC2)cc1` was -23.8% (inactive); that for `O=C(CCCN1C(=O)c2cccc3cccc(c23)C1=O)N1CCN(Cc2ccc3c(c2)OCO3)CC1` was -24.4% (inactive); that for `CS(=O)(=O)c1sc2nc(-c3ccccc3)cc(-c3ccccc3)c2c1N` was 18.6% (inactive).
As for `Cc1[nH]c2ccccc2c1/C=N\NC(=O)Cn1nnc(-c2ccccc2)n1`, the activity change (PNC), negative = inhibition is 40.3% (inactive).
The value for `COc1ccc2[nH]c(=O)c(CN(Cc3nnnn3CCc3ccccc3)CC3CCCO3)cc2c1` (stereo unspecified) was -7.29% (inactive).
Under `CCOc1ccc(C(=O)Nc2nccs2)cc1[N+](=O)[O-]` stands 8% (inactive); under `COc1ccccc1-c1nnc(NC(=O)c2cccc(N3C(=O)CCC3=O)c2)o1`, -7.63% (inactive); under `COc1ccc(OCCCON2C(=O)c3ccccc3C2=O)cc1`, 0.67% (inactive).
In the case of `CCCN(CCC)C(=S)Nc1cc(C(=O)OC)ccc1C(=O)OC`, the activity change (PNC), negative = inhibition is 27.9% (inactive).
With `C/C(=N/NC(=O)c1ccc(Br)o1)c1ccc(C)o1`, the activity change (PNC), negative = inhibition was -24.9% (inactive).
The value for `COC(=O)c1cc(NC(=O)Cc2ccccc2[N+](=O)[O-])ccc1Cl` was -21.5% (inactive).
Under `O=C(COc1ccccc1)NCc1ccc2c(c1)OCO2` stands 24% (inactive); under `COc1ccccc1NC(=O)C1=C(C)Nc2nc3ccccc3n2C1c1cccs1` (stereo unspecified), -82.7% (active).
The value for `O=C(COC(=O)c1cc([N+](=O)[O-])ccc1NCc1ccccc1)NC1CCCCC1` was 50.7% (inactive); that for `CCOc1ccccc1C(=O)NCCCn1ccnc1` was 15.6% (inactive); that for `COC(=O)[C@@H]1CC[C@H](C)[C@@H](c2ccc(C)cc2)N1C(=O)c1ccc(/C=N/O[C@H](C)c2cn([C@@H]3COC[C@H]3O)nn2)cc1` was 39.9% (inactive).
As for `COc1ccc(/C(N)=N/OC(=O)Oc2ccccc2)cc1`, the activity change (PNC), negative = inhibition was 13.5% (inactive).
For `Fc1ccc(N2N=C(c3cccs3)CC2c2ccco2)c(F)c1` (stereo unspecified), the activity change (PNC), negative = inhibition was 17.8% (inactive).
On to `Cc1cccc(C(=O)OCC(=O)Nc2sc3c(c2C#N)CCC3)c1`, for which the activity change (PNC), negative = inhibition was 5.52% (inactive).
With `CCNS(=O)(=O)c1ccc(NC(=O)Nc2cccc(C(F)(F)F)c2)cc1`, the activity change (PNC), negative = inhibition was -8.69% (inactive).
The value for `Cc1cccc(NC(=O)/C=C/c2ccc3c(c2)OCO3)n1` was 46% (inactive); that for `COc1ccc(S(=O)(=O)NC(C)C(=O)Nc2cccc([N+](=O)[O-])c2)cc1` (stereo unspecified) was -19.9% (inactive); that for `O=C(Nc1cccc(F)c1)c1ccc(S(=O)(=O)N2CCCC2)cc1` was 8.69% (inactive).
Under `O=C(N/N=C/c1cc([N+](=O)[O-])ccc1O)/C(=C\c1cccs1)NC(=O)c1ccccc1` stands 25.3% (inactive).
The value for `COc1ccc(C(=O)COC(=O)c2ccc3ccccc3n2)cc1` was -89.8% (active); that for `COc1ccc(/C=C/C(=O)NC(=S)NN2CCCCC2c2cccnc2)cc1` (stereo unspecified) was -29.3% (inactive); that for `Cn1c(=O)c2c(nc(SCC(=O)Nc3ccccc3N3CCCCC3)n2C)n(C)c1=O` was -26.8% (inactive).
Take `CO/N=C(\N)c1ccc([N+](=O)[O-])cc1`: the activity change (PNC), negative = inhibition is 28.8% (inactive).
The value for `CCc1nnc(NC(=O)C2CC(=O)N(c3ccc4c(c3)OCCO4)C2)s1` (stereo unspecified) was -107% (active); that for `CCCCNc1nc2c(c(=O)[nH]c(=O)n2C)n1CCOc1ccccc1` was 44.9% (inactive); that for `N#C/C(=C/c1ccc(N2CCOCC2)o1)C(=O)N1CCOCC1` was 61.9% (inactive).
The value for `COCCCN(C(=S)Nc1c(C)cc(C)cc1C)C(C)c1ccncc1` (stereo unspecified) was -82.2% (active).
Under `COc1ccc(C2CC(c3cccs3)=NN2C(=O)COC(=O)c2cc3ccccc3cc2O)cc1OC` (stereo unspecified) stands -16.9% (inactive).
In the case of `COCCn1c(C)cc(C(=O)CSc2ncnc3sc4c(c23)CCC4)c1C`, the activity change (PNC), negative = inhibition was -100% (active).
Regarding `O=C(/C=C/c1cccs1)NCc1cccnc1`, the activity change (PNC), negative = inhibition is -0.603% (inactive).
Under `CC(C)Oc1ccc(CC(=O)NNC(=S)Nc2ccc(Br)cc2)cc1` stands -113% (active); under `N#CC1=C(SCc2ccccc2)NC(=O)C(C#N)C12CCCC2` (stereo unspecified), 9.75% (inactive).
Take `CC(NC(=O)C(=O)NN=C1CCC(C(C)(C)C)CC1)c1ccccc1` (stereo unspecified): the activity change (PNC), negative = inhibition is -5.42% (inactive).
Under `CC1CCN(c2ccc(S(=O)(=O)Nc3cc(C(=O)O)cc(C(=O)O)c3)cc2[N+](=O)[O-])CC1` stands -0.23% (inactive); under `CC(NC(=O)COC(=O)C1CCN(S(=O)(=O)c2ccccc2C(F)(F)F)CC1)c1ccccc1` (stereo unspecified), -108% (active).
The value for `COc1cccc(NC(=O)CN2CCN(c3nc(-c4cccc(OC)c4)cs3)CC2)c1` was 43% (inactive); that for `CCC(CC)NC(=O)/C=C/c1cccc([N+](=O)[O-])c1` was -18.8% (inactive); that for `COC(=O)C(C)N(C#N)c1nc(C)nc(C)n1` (stereo unspecified) was 10.7% (inactive).
Under `N#Cc1ccsc1NC(=O)CN1CCCCC1` stands 8.2% (inactive).
`O=C(/C=C/c1ccc(Cl)cc1)N1CCN(c2ccccc2[N+](=O)[O-])CC1`: the activity change (PNC), negative = inhibition is -91.4% (active).
Under `COc1cc(NC(=O)COC(=O)CSc2ccc3ccccc3c2)c(C)cc1[N+](=O)[O-]` stands 0.296% (inactive); under `N#CCCN1CCN(S(=O)(=O)c2ccc(S(=O)(=O)NC3CC3)cc2)CC1`, -11.6% (inactive).
The value for `O=C1CC(NNc2ccccc2)C(=O)N1c1cccc(Cl)c1` (stereo unspecified) was 44.7% (inactive); that for `Cc1ccc2c(Cl)c(C(=O)NCCCn3ccnc3)sc2c1` was -3.58% (inactive); that for `Cc1ccc(NN=C2C(=O)OC(C)(C)OC2=O)c(C)c1` was 57.8% (inactive).
Under `O=C(Nc1c2c(nc3ccccc13)CCCC2)c1ccccc1Br` stands -109% (active).
Consider `CCOC(=O)C1CCN(C(=O)/C=C/c2cc(OC)c(OC)c(OC)c2)CC1`, for which the activity change (PNC), negative = inhibition is 5.16% (inactive).
Under `CCOc1cccc(-c2nnc3sc(COc4ccc(OC)cc4)nn23)c1` stands -29.7% (inactive).
Take `Cc1ccc(S(=O)(=O)N2CCCC2C(=O)OCc2nc3sc(C)c(C)c3c(=O)[nH]2)cc1` (stereo unspecified): the activity change (PNC), negative = inhibition was 7.12% (inactive).
The value for `CCCCn1c(SCc2ncc(-c3ccccc3)o2)nc2cc(S(N)(=O)=O)ccc21` was 27% (inactive).

The values above are taken from PubChem BioAssay AID2417 (National Center for Advancing Translational Sciences (NCATS), 2010).
